# Measured values from PubChem BioAssay AID463173 (ICCB-Longwood Screening Facility, Harvard Medical School, 2010).
# Hit rate of the full screen: of about 52,000 compounds, about 4,300 (8.3%) were called active. This excerpt belongs to a sample that is enriched for actives. Values without a mark were called inactive. Cut-off read from the data, not from the text of the source: active = survival mostly below about 52% (no sharp cut-off); inactive = mostly above about 56%.
# Tested on: DeltatarO mutant
# Assay: S. aureus survival, RN4220 and DeltatarO strains – OD600, teichoic acid synthesis inhibitors, primary screen (AID 463173)
# Settings: S. aureus RN4220 wild type/DeltatarO growth, OD600, 18 h, active compounds read low, screened at 18.75 µg/mL (by protocol)
row,Structure (SMILES),survival
1,CCOc1ccc(CN2CCc3nc(Nc4ccc5c(c4)OCCO5)ncc3C2)cc1,89%
2,CC(C)C(=O)NS(=O)(=O)c1ccc(NC(=O)c2ccco2)cc1,90%
3,Oc1ccc2ccccc2c1/C=N/c1nccs1,81%
4,Cc1ccc(C)c(N2CCN(Cc3csc(C)c3C)CC2)c1,77%
5,Cc1cccc(-n2cc(-c3ccccc3)nc2SCC(=O)Nc2ccccc2Cl)c1,115%
6,Cc1cccc(-c2nc(CCNC(=O)Cc3ccccc3)cs2)c1,17% (active)
7,COc1cccc2c1Oc1ncccc1N(C(=O)Nc1ccc(F)c(Cl)c1)C2,135%
8,COc1cc(CN(C(=O)c2ccc(Cl)cc2)C2CCS(=O)(=O)C2)cc(OC)c1OC (stereo not drawn),69%
9,CN(C)c1ccc(CNC(=O)c2cc3cc(S(=O)(=O)N4CCCCC4)ccc3n2C)cc1,8% (active)
10,COc1ccc(C(C(=O)NC2CCCC2)N(Cc2ccc(C)cc2)C(=O)c2ccn[nH]2)cc1OC (stereo not drawn),104%
11,O=C1OC(C(=O)Nc2cccc(Br)c2)Cc2ccccc21 (stereo not drawn),54%
12,CC(C)Oc1ccc(C(=O)N(Cc2ccc(N(C)C)cc2)Cc2ccco2)cc1,59%
13,CCn1cc2nc(SCc3c(F)cccc3Cl)n(CCc3ccccc3)c(=O)c2n1,52% (active)
14,CCCC(=O)Oc1c(Sc2ccc(Cl)cc2)c(C)nn1-c1ccccc1,23% (active)
15,COC(=O)c1cccnc1-n1c(=O)c2cccnc2n(CC(=O)Nc2c(C)cc(C)cc2C)c1=O,82%
16,CCOC(=O)c1c(N)sc2c1CN(C(=O)OC)N(C(=O)OC)C2,112%
17,CCCSc1nnc(NC(=O)c2cc(=O)c3ccccc3o2)s1,38% (active)
18,CC(O)c1nc2ccccc2n1Cc1ccccc1 (stereo not drawn),57%
19,CCOC(=O)c1c(C)[nH]c(C)c1S(=O)(=O)N(C)CC(=O)N1CCN(c2cccc(C)c2C)CC1,84%
20,COc1ccc2c(c1)c1c(c(=O)n(-c3cc(Cl)ccc3C)c(=O)n1CC(=O)N1CCCC1)n2C,83%
21,CC1CCc2c(sc3nc(-c4cc5ccccc5oc4=O)nc(Cl)c23)C1 (stereo not drawn),61%
22,CCn1c(NCc2ccc(OC)c(OC)c2)nc2ccccc21,116%
23,COc1ccccc1C1CC(=O)N(c2cccc(C(F)(F)F)c2)C2=C1C(=O)OC2 (stereo not drawn),56%
